40 compounds from PubChem BioAssay (NCATS) can be followed below.

Records with an inconclusive call do not appear. Entries that show only a call come without a potency. Unmarked numbers belong to inactive results. Calls of active or inactive are those of the source. The call rests on the fitted dose curve.

Retinoic acid receptor RXR-alpha (Homo sapiens), sequence (P19793 whole entry, looked up): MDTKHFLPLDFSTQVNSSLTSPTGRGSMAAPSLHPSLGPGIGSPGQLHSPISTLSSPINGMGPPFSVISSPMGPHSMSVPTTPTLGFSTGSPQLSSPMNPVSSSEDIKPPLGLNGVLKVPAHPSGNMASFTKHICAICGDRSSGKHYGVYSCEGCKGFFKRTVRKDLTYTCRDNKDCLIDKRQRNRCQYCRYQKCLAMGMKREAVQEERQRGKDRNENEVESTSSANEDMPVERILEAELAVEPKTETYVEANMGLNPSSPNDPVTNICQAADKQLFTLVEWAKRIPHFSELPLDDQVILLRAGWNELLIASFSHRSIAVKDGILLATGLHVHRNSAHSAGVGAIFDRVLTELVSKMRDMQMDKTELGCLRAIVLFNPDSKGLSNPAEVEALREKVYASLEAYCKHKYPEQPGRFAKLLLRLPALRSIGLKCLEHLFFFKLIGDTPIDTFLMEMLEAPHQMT

The assay concerns the target Retinoic acid receptor RXR-alpha (Homo sapiens) (UniProt P19793). Briefly: qHTS assay for small molecule agonists of retinoid X receptor alpha signaling (AID 588544). As to conditions: HEK293T RXRa-UAS-bla, beta-lactamase reporter, 18 h; series mostly up to 76.7 µM; activation: at the top concentration. The text has this:
NIH Chemical Genomics Center [NCGC] U.S. Environmental Protection Agency [EPA] National Institutes of Environmental Health Sciences [NIEHS] National Toxicology Program [NTP] NCGC Assay Overview The Retinoid X receptor (RXR), a nuclear hormone receptor is expressed in liver, spleen, placenta, epidermis, central nervous system. These receptors are able to form homo and heterodimers with other nuclear receptors and due to this heterodimerizing ability, RXR functions as master regulators producing diverse physiological effects. Three subtypes of RXR exist; alpha, beta and gamma. Retinoid X receptor alpha (RXR-alpha) has potential roles in metabolic signaling pathways, skin alopecia, dermal cysts, cardiac development, insulin sensitization etc. Therefore screening environmental chemicals on RXR-alpha signaling can be used for the studies focused on such therapeutic applications.
NCGC Assay Protocol Summary Using a beta-lactamase reporter-gene under control of Retinoid X receptor--alpha (RXR-alpha) response element, a cell-based assay [GeneBLAzer (RXR-alpha -UAS-bla assay developed by Invitrogen] was used to measure RXR-alpha ligands signaling. GeneBLAzer RXR-alpha -UAS-bla HEK293T cells were used with assay medium containing 2% charcoal-stripped FBS. The assay was performed in clear bottom black Greiner 1536-well plates. 9-cis-retinoic acid was used in the screen as the positive control. Library compounds were measured for their ability to stimulate the reporter gene activity. Compounds were screened in a titration series in 1536-well format. The fluorescence intensity (405 nm excitation, 460/530 nm emission) was measured using an EnVision plate reader. Data was normalized relative to 9-cis-retinoic acid control (500 nM, 100%), and DMSO only wells (basal, 0%). Concentration-response titration points for each compound were fitted to the Hill equation yielding concentrations of half-maximal stimulation (EC50) and maximal response (efficacy) values. qHTS protocol for RXR-alpha beta-lactamase assay in agonist mode [Step] [Parameter] [Value] [Description] 1. Reagent; 6 uL; 2500 cells/well 2. Incubation; 37 C for 4 hrs 3. Compounds; 23 nL; 0.59 nM to 92 uM 4. Controls (9-cis-retinoic acid); 23 nL, - One column with dose response, start 38 uM, 1:3 dilutions in duplicates - Final concentrations of 500 nM and 50 nM in two columns 5. Incubation; 37 C for 18 hrs 6. Detection reagent; 1 uL of CCF4-dye 7. Incubation; RT for 2 hrs 8. Detection; Fluorescence; Envision plate reader
Take `CCCCOC(=O)c1ccccc1C(=O)OCCCC`: the Potency result was “inactive”.

With `C=CCOC(C)=O`, the “activation” value was 7.83%.

Regarding `O=NN(CCO)CCO`, the “activation” value is 11.1%.

For the compound `c1ccc(N=Nc2ccccc2)cc1`, the Potency entry was “inactive”.

Regarding `CCCOC(=O)c1ccccc1C(=O)OCCC`, the Potency entry is “inactive”.

For `CN=C=S`, the Potency result was “inactive”.

`CC(C)(C)C(=O)C(Oc1ccc(Cl)cc1)n1cncn1` (stereo not given): the Potency result is “inactive”.

For `O=NN(c1ccccc1)c1ccccc1`, the Potency entry is “inactive”.

Take `Nc1ccccc1Cl`: the “activation” value was 3.66%.

Turning to `Clc1ccc2ccccc2c1`, the “activation” value was 7.05%.

Turning to `CC1(C)C(C=C(Cl)Cl)C1C(=O)OCc1cccc(Oc2ccccc2)c1` (stereo not given), the Potency entry was “inactive”.

In the case of `CC(C)N1C(=O)c2ccccc2NS1(=O)=O`, the “activation” value was -4.31%.

On to `CCOP(=S)(OCC)SCSC(C)(C)C`, for which the Potency entry is “inactive”.

`Cc1ccc([N+](=O)[O-])cc1C`: the “activation” value is 9.73%.

For the compound `O=[N+]([O-])c1ccc(Cl)c(Cl)c1`, the “activation” value is -3.72%.

Take `Clc1nc(Cl)nc(Cl)n1`: the Potency entry is “inactive”.

For the compound `C=CC(N)=O`, the Potency result was “inactive”.

Take `[O-][Br+2]([O-])O`: the Potency entry is “inactive”.

On to `O=S1OCC2C(CO1)C1(Cl)C(Cl)=C(Cl)C2(Cl)C1(Cl)Cl` (stereo not given), for which the “activation” value is -8.07%.

As for `CCCC(=O)Cl`, the “activation” value was 2.84%.

Regarding `CCC(=O)Nc1ccc(Cl)c(Cl)c1`, the “activation” value was -8.78%.

In the case of `O=C(O)COc1ccc(Cl)cc1Cl`, the “activation” value is -10.2%.

With `ClC(Cl)=C(Cl)C(Cl)=C(Cl)Cl`, the Potency entry was “inactive”.

Regarding `COc1ccc(N)cc1`, the Potency result is “inactive”.

As for `COP(=S)(OC)Oc1ccc([N+](=O)[O-])cc1`, the Potency result was “inactive”.

For `COC(=O)NC(=S)Nc1ccccc1NC(=S)NC(=O)OC`, the Potency entry is “inactive”.

`N#CCCCl`: the Potency result is “inactive”.

With `COc1nc(NC(C)C)nc(NC(C)C)n1`, the “activation” value is -18.8%.

On to `C=C(C)C#N`, for which the Potency entry was “inactive”.

As to `CC(Cl)Cl`, the “activation” value is 5.18%.

In the case of `Cc1cccc(C#N)c1`, the “activation” value was 17.9%.

On to `CNC(=O)CSP(=S)(OC)OC`, for which the “activation” value is 1.84%.

Turning to `CC(C)(c1ccccc1)c1ccc(O)cc1`, the Potency entry is “inactive”.

`ClCBr`: the “activation” value was 5.4%.

As for `S=C=Nc1cccc2ccccc12`, the “activation” value is -13.5%.

In the case of `C=CCc1ccc2c(c1)OCO2`, the “activation” value was 9.56%.

For `c1ccc(OP(Oc2ccccc2)Oc2ccccc2)cc1`, the Potency entry was “inactive”.

On to `CNC(=O)O/N=C/C(C)(C)SC`, for which the Potency entry was “inactive”.

Consider `C[C@H]1CCCC(=O)CCC/C=C/c2cc(O)cc(O)c2C(=O)O1`, for which the Potency result was “inactive”.

With `Clc1cccc(C(Cl)(Cl)Cl)n1`, the Potency entry is “inactive”.
